Screening data: PubChem, National Center for Advancing Translational Sciences (NCATS)
Hits are enriched below; roughly 12% of the tested compounds scored in any of these assays.
BAZ2B inh: qHTS Assay for Inhibitors of BAZ2B. AlphaScreen BAZ2B-H3K14Ac peptide displacement. Potency, µM (series often up to 114 µM), hits mostly inhibitors. actives 4.4% (n = 360,000); also: nearly all actives have a fitted effect of over 60% in size
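BAZ2B 50 nM plus b-H3(5-23)K14Ac 50 nM, PBS pH 7.4/0.01% Tween-20, 30 min RT; compound added (max 110 uM), 30 min RT; streptavidin donor/Ni-chelate acceptor beads 10 ug/mL final, 20 min dark; AlphaScreen read.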
Sfp inh: qHTS Assay for Inhibitors of Bacillus subtilis Sfp phosphopantetheinyl transferase (PPTase) | Biochemical Sfp PPTase activity, qHTS | Potency, µM, actives largely listed as inhibitors | actives 3.5% (n = 310,000) | AID 1490, 2009;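 also: the enzyme is Sfp with the accession as filed and its product quenches rhodamine fluorescence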
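Reaction rates are the 30-min fluorescence difference (ex 525, em 598 nm) in wells containing 15 nM Sfp, 5 uM rhodamine-CoA and 12.5 uM BHQ-2-YbbR at pH 7.6 with 10 mM MgCl2.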
PLK1 PBD block: qHTS for Inhibitors of PLK1-PDB (polo-like kinase 1 - polo-box domain): Primary Screen; Plk1 PBD binding of FITC phosphopeptide, fluorescence polarization; Potency, µM, hits mostly inhibitors; actives 2.8% (n = 360,000); also: series mostly up to about 57 µM; nearly all actives have a fitted effect of over 65% in size
HP1b binding inh: HTS for Inhibitors of HP1-beta Chromodomain Interactions with Methylated Histone Tails; Chromobox protein homolog 1 (Homo sapiens), P83916; AlphaScreen HP1-beta / biotin-H3K9me3 peptide binding; Potency, µM (titrated, usually from 114 µM), actives largely listed as inhibitors; actives 0.56% (n = 390,000); AID 540317, 2011; also: nearly all actives have a fitted effect of over 70% in size
Target sequence (P83916 whole entry, looked up): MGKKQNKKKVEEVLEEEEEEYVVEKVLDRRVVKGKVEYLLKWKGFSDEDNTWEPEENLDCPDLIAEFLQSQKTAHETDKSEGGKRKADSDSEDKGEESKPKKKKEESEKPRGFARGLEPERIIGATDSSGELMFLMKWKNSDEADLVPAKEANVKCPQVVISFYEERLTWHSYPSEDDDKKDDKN
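AlphaScreen: HP1-beta (50 nM) preformed 30 min with biotin-H3(1-18)K9me3 peptide (50 nM) in PBS pH 7.4, 0.01% Tween-20. Compound added for 30 min at RT, then streptavidin donor/nickel chelate acceptor beads (10 ug/mL) for 30 min.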
G9a block: qHTS Assay for Inhibitors of Histone Lysine Methyltransferase G9a; Histone-lysine N-methyltransferase EHMT2 (Homo sapiens), Q96KQ7; G9a H3K9 monomethylation, AlphaScreen, 2 h; Potency, µM (top dose mostly 102 µM), hits mostly inhibitors; actives 8.8% (n = 350,000); also: nearly all actives have a fitted effect of over 75% in size
Target sequence (Q96KQ7 913-1193 limits assumed): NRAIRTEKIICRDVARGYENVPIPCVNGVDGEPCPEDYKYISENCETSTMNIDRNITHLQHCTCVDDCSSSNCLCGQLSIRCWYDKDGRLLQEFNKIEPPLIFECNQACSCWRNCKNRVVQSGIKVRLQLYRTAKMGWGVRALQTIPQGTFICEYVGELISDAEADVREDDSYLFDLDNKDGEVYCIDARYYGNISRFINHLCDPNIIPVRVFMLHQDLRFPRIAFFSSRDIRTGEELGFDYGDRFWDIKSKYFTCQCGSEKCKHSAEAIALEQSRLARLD
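Enzyme 20 nM + cpd, 15 min RT; add b-H3K9 pep 500 nM / SAM 20 uM; 2 h RT; anti-H3K9me1 Ab 0.5 ug/mL + SA donor / anti-rabbit acceptor beads 20 ug/mL each, 10 min; AlphaScreen read.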
JMJD2A Tudor: qHTS Assay for Inhibitors of JMJD2A-Tudor Domain. Lysine-specific demethylase 4A (Homo sapiens), O75164. AlphaScreen JMJD2A-Tudor / H3K4me3 peptide binding. Potency, µM (top dose mostly 114 µM), hits mostly inhibitors. actives 4.4% (n = 390,000). AID 504339, 2011; also: nearly all actives have a fitted effect of over 50% in size
Large screens that a line does not name were inactive. Calls follow the shape of the dose curve; as a rule, active = well fitted curve in the direction sought with a large enough effect; inconclusive = small, poorly fitted or top-dose-only effect, or another doubt; inactive = no such curve, though single readings can be large; an effect the other way counts as inactive or inconclusive.

CCOc1ccc(N=C2NC(=O)/C(=C/C(=O)OC)S2)cc1	none
O=C(CCCSc1nnc(-c2cccs2)n1CC1CCCO1)c1ccccc1 (centres undefined)	JMJD2A Tudor 79µM
Cc1cccc(CSc2nc(-c3cccs3)ccc2C#N)c1	none (no result: Sfp inh, PLK1 PBD block)
O=C(CCCN1C(=O)/C(=C/c2cccc(Br)c2)SC1=S)NCCCN1CCOCC1	BAZ2B inh 10µM, Sfp inh inconclusive, G9a block 45µM, JMJD2A Tudor 45µM
Cc1cc(N2CCN(c3cccc(C)c3C)CC2)n2cnnc2n1	BAZ2B inh inconclusive (no result: Sfp inh, PLK1 PBD block)
Cc1ccc2[nH]c3nc(N/N=C/c4cccc(O)c4)nnc3c2c1	BAZ2B inh inconclusive (no result: G9a block)
O=C(O)CCCN1C(=O)/C(=C\c2ccco2)SC1=S	BAZ2B inh inconclusive, Sfp inh 18µM, HP1b binding inh inconclusive, G9a block 45µM, JMJD2A Tudor 79µM
COc1ccc(N2CCN(c3nc(-c4cccs4)nc4ccccc34)CC2)cc1	BAZ2B inh inconclusive, HP1b binding inh inconclusive, G9a block 20µM, JMJD2A Tudor inconclusive
CCN(CC)CCNC(=O)COc1ccc(Cl)cc1Cl	G9a block inconclusive
COc1ccc(NC(=S)N(CCCN2CCCC2)Cc2cccn2Cc2ccc(Cl)cc2)cc1Cl	BAZ2B inh 28µM, Sfp inh 79µM, G9a block 28µM, JMJD2A Tudor inconclusive
CC(C)C[C@@]12C(=O)N(c3cccc(Cl)c3)C(=O)N1[C@H](c1ccc(Br)cc1)[C@@H]1C(=O)N(C(C)(C)C)C(=O)[C@@H]12	none (no result: Sfp inh)
O=S(=O)(Cc1ccccc1)N=Nc1c(O)[nH]c2ccc(Br)cc12	PLK1 PBD block inconclusive, HP1b binding inh inconclusive, G9a block 3.55µM, JMJD2A Tudor 22.4µM
CC(C)CC(=O)Nc1ccc(Oc2ccc3c(c2)C(=O)NC3=O)cc1	none
CCn1c2ccccc2c2cc(NC(=O)c3coc(=O)c(Br)c3)ccc21	G9a block 7.1µM (no result: PLK1 PBD block, HP1b binding inh, JMJD2A Tudor)
COc1ccc(C(CNCC(O)COc2c(C)ccc(C)c2C)N(C)C)cc1 (centres undefined)	BAZ2B inh 56µM, JMJD2A Tudor 22µM
CCOC(=O)c1ccc(NC(=O)c2ccc(C)c(S(=O)(=O)N3CCOCC3)c2)cc1	PLK1 PBD block 27µM
CNC(=O)C1CC(=O)N(c2ccc(OCC(=O)Nc3ccc(OC)cc3)cc2)C1 (centres undefined)	none (no result: Sfp inh)
CCCC1NC(=O)c2cccnc2-n2c1nc1ccc(C)cc1c2=O (centres undefined)	none (no result: BAZ2B inh, Sfp inh, HP1b binding inh, G9a block, JMJD2A Tudor)
CN(C)CCCn1c(=O)n(CCc2ccccc2)c(=O)c2c3c(sc21)CCCCC3	BAZ2B inh inconclusive, JMJD2A Tudor 56µM
CC(=O)NC(CC(=O)NC1CCCCC1)c1ccccc1 (centres undefined)	G9a block 10µM
COc1c[nH]n(C2CCCCC2)c(=O)c1=O	BAZ2B inh inconclusive, G9a block 22µM, JMJD2A Tudor 20µM
COc1cc(/C=C/C(=O)OCC(=O)Nc2ccc([N+](=O)[O-])cc2)ccc1O	none (no result: G9a block)
CCOC(=O)CNC(=O)c1sc(NC(=O)c2ccccc2)nc1C	none
CCc1nc2nc(C)c(NS(=O)(=O)c3ccc(Br)s3)c(=O)n2[nH]1	G9a block 50µM, JMJD2A Tudor inconclusive
O=C(O)c1cccnc1Sc1ccc(Br)cc1	PLK1 PBD block inconclusive, G9a block inconclusive
CC(C)C(=O)Nc1sc2c(c1-c1nc3ccccc3[nH]1)CCCC2	G9a block 14µM
Cc1ccc(/C=N/Nc2cc(C)nc(NCc3ccccc3)n2)cc1	BAZ2B inh inconclusive, Sfp inh 16µM, G9a block 32µM, JMJD2A Tudor inconclusive
O=C(O)COc1ccc(OCCNC[C@@H](O)COc2ccccc2)cc1	none (no result: BAZ2B inh, PLK1 PBD block, HP1b binding inh, G9a block, JMJD2A Tudor)
O=C1[C@H](Cc2ccccc2)NCC=CC[C@H](c2ccco2)N1Cc1ccccc1	JMJD2A Tudor inconclusive (no result: BAZ2B inh, Sfp inh, G9a block)
CCOc1cc(N2CCOCC2)c(OCC)cc1NC(C)C(=O)N1CCN(CC)CC1 (centres undefined)	BAZ2B inh 10µM, Sfp inh 35µM, PLK1 PBD block inconclusive, HP1b binding inh inconclusive, G9a block 4µM, JMJD2A Tudor 0.35µM
COc1cc(/C=C2/C(=O)N(c3ccc(Br)cc3)N=C2C)cc([N+](=O)[O-])c1O	G9a block 79µM (no result: PLK1 PBD block, HP1b binding inh, JMJD2A Tudor)
O=C(Nc1nc(-c2ccccn2)cs1)c1ccc(F)c(S(=O)(=O)N2CCOCC2)c1	BAZ2B inh 28µM, PLK1 PBD block 12µM, HP1b binding inh inconclusive, G9a block 7.1µM, JMJD2A Tudor 50µM (no result: Sfp inh)
CCOC(=O)c1ccc(NC(=O)c2cccc(S(=O)(=O)N3CCOCC3)c2)cc1	none (no result: BAZ2B inh)
COc1ccc(CN(CC2CCCO2)S(=O)(=O)c2ccc(C(=O)O)cc2)cc1OC (centres undefined)	G9a block 56µM
Cn1c(=O)c2c(nc(Sc3ccccc3N)n2C)n(C)c1=O	G9a block 10µM
Cc1ccc(C(=O)NNC(=O)c2ccncc2)cc1C	none
Cc1ccc(S(=O)(=O)c2cn(Cc3ccccc3)c3cc(N4CCOCC4)c(F)cc3c2=O)cc1	none (no result: Sfp inh, PLK1 PBD block)
O=C(O)c1cc2ccccc2c(Cc2cc3ccccc3c(C(=O)O)c2O)c1O (tested in a mixture with another compound)	G9a block inconclusive (no result: BAZ2B inh, PLK1 PBD block, HP1b binding inh, JMJD2A Tudor)
Fc1cccc(Cl)c1CNn1cn[nH]c1=S	G9a block 8.9µM, JMJD2A Tudor 50µM
CCOc1ccc(NC(=O)CCN2C(=O)c3ccccc3C2=O)cc1	none
O=C(Nc1ccc2nc3n(c(=O)c2c1)CCCCC3)C(=O)Nc1ccccc1F	none (no result: Sfp inh, PLK1 PBD block)
COc1ccc(Cn2c(CCC(=O)NCCC(C)C)nc3ncccc3c2=O)cc1	none
COc1ccc(/C=N/Nc2snc(SC)c2C#N)cc1OC	BAZ2B inh 45µM, Sfp inh inconclusive, JMJD2A Tudor inconclusive
COc1ccc2c(c1)sc(N)[n+]2Cc1cc(C)cc2cccnc12	G9a block 50µM
COc1cc(/C=N/NC(=O)CCc2ccccc2)ccc1O	none
CCc1c(C(=O)Nc2ccccc2)c(C)[nH]c(=S)c1C#N	Sfp inh 56µM, PLK1 PBD block 21µM, HP1b binding inh inconclusive, G9a block 1.6µM, JMJD2A Tudor 7.1µM
S=C(NCCCc1cnc[nH]1)NCCCN(Cc1ccc(Cl)cc1)c1ccc(-c2ccccc2)cn1	HP1b binding inh inconclusive, JMJD2A Tudor 50µM (no result: BAZ2B inh, Sfp inh, PLK1 PBD block, G9a block)
O=C(CCCN1C(=O)/C(=C\c2cccs2)SC1=S)Nc1ccccc1O	none (no result: BAZ2B inh, Sfp inh, HP1b binding inh, G9a block, JMJD2A Tudor)
CCN(CC(=O)Nc1ccccc1OC)C(=O)c1cccc(-n2cccc2)c1	BAZ2B inh inconclusive, G9a block 45µM, JMJD2A Tudor inconclusive
COc1cc(/C=N/NC(=O)c2cccs2)ccc1O	none (no result: G9a block)
COc1cc(OC)c(NS(=O)(=O)c2ccc3c(c2)NC(=O)CCS3)cc1Cl	none (no result: Sfp inh, PLK1 PBD block)
Cc1ccccc1NC(=O)CSc1nnc(-c2ccoc2C)n1CCc1ccccc1	BAZ2B inh inconclusive, G9a block 79µM
Nc1ccc(-n2nnnc2CN2CCOCC2)cc1	none
